Consider 39 molecules from the supplement of paper PMC12494721.

Structures can show the parent of a compound that is named as a salt. Unmarked numbers belong to inactive results.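 How the source made its calls: for the amine columns active = adjusted P below 0.05 in both replicates with a change the same way and a mean fold change under 0.8 or over 1.25; inactive = the rest.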

The experiment deals with Klebsiella aerogenes DSM 30053. Briefly: fold change of Putrescine concentration vs plate DMSO controls (fold change (ratio)); higher = more amine produced, active = hit call of the paper (significant change in both replicates, either direction). The note with it: incubation time: 27 h, anaerobic, 37 °C. An outline of the steps: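 Each value is the fold change relative to DMSO-only wells on the same plate. Four gut bacterial strains were grown anaerobically in mGAM at 37 °C for 27 h in 80 µL wells, starting at OD 0.1 before a 1:1 dilution, with compounds at 20 µM final (sweeteners 50 µM). Whole cultures were extracted with cold acetonitrile/methanol containing 0.1% formic acid, centrifuged, and amines were quantified by LC–triple-quadrupole MS (dynamic MRM) against external calibration curves with within-batch drift correction. Values are means of 2 biological replicates.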
As for `CC#C[C@]1(O)CC[C@H]2[C@@H]3CCC4=CC(=O)CCC4=C3[C@@H](c3ccc(N(C)C)cc3)C[C@@]21C` [Mifepristone] (20 µM), the “fold change of Putrescine concentration” value is 1.02. With `C[C@]12CC[C@@H]3c4ccc(O)cc4CC[C@H]3[C@@H]1CCC2=O` [Estrone] (20 µM), the “fold change of Putrescine concentration” value was 1.02. In the case of `O=C(O)c1cccnc1Nc1cccc(C(F)(F)F)c1` [Niflumic acid] (20 µM), the “fold change of Putrescine concentration” value was 1.01.

With `OCCN1CCN(CCCN2c3ccccc3C=Cc3ccccc32)CC1` [Opipramol dihydrochloride] (20 µM), the “fold change of Putrescine concentration” value was 0.994. Under `COCC1=C(C(=O)OC(C)OC(=O)OC(C)C)N2C(=O)[C@@H](NC(=O)/C(=N\OC)c3csc(N)n3)[C@H]2SC1` (some centres undefined) [Cefpodoxime proxetil] (20 µM) stands 1.03; under `CN(CCOc1ccc(CC2SC(=O)NC2=O)cc1)c1ccccn1` (centres undefined) [Rosiglitazone hydrochloride] (20 µM), 0.993; under `CC(C(=O)O)c1ccc(-c2ccccc2)c(F)c1` (centres undefined) [Flurbiprofen] (20 µM), 1.03. On to `CCCCc1oc2ccc(NS(C)(=O)=O)cc2c1C(=O)c1ccc(OCCCN(CCCC)CCCC)cc1` [Dronedarone hydrochloride] (20 µM), for which the “fold change of Putrescine concentration” value is 1.

In the case of `O=C(COc1ccc(Cl)cc1)N1CCN(Cc2ccc3c(c2)OCO3)CC1` [Fipexide hydrochloride] (20 µM), the “fold change of Putrescine concentration” value was 1.01.

As for `CCCCCCCCCCCCCCCC[N+](C)(C)CCN(Cc1ccc(OC)cc1)c1ncccn1` [Thonzonium bromide] (20 µM), the “fold change of Putrescine concentration” value is 1.

In the case of `C#C[C@]1(O)CC[C@H]2[C@@H]3CCc4cc(OC)ccc4[C@H]3CC[C@@]21C` [Mestranol] (20 µM), the “fold change of Putrescine concentration” value was 1.01.

Turning to `OC(CCN1CCCCC1)(c1ccccc1)C1CCCCC1` (centres undefined) [Trihexyphenidyl-D,L hydrochloride] (20 µM), the “fold change of Putrescine concentration” value was 0.97.

For the molecule `O=C(Cn1cnnn1)N[C@@H]1C(=O)N2C(C(=O)O)=C(CSc3nncs3)CS[C@H]12` [Ceftezole] (20 µM), the “fold change of Putrescine concentration” value was 0.967. Under `CCOc1ccc(NC(N)=O)cc1` [(4-Ethoxyphenyl)urea] (50 µM) stands 0.986. The figure for `NC(=O)c1ncn([C@@H]2O[C@H](CO)[C@@H](O)[C@H]2O)n1` [Ribavirin] (20 µM) is 0.973; for `CC1(C)S[C@@H]2[C@H](NC(=O)C(C(=O)O)c3ccccc3)C(=O)N2[C@H]1C(=O)O` (some centres undefined) [Carbenicillin disodium salt] (20 µM) it is 0.986. Consider `O=C(c1ccccc1)c1ccc2n1CCC2C(=O)O` (centres undefined) [Ketorolac tromethamine] (20 µM), for which the “fold change of Putrescine concentration” value was 1.03. Under `CN(C(=O)CN(CCO)CC(=O)N(C)C(C)(C)Cc1ccccc1)C(C)(C)Cc1ccccc1` [Oxethazaine] (20 µM) stands 1; under `CCOC(=O)[C@H](CCc1ccccc1)N[C@@H](C)C(=O)N1Cc2ccccc2C[C@H]1C(=O)O` [Quinapril hydrochloride] (20 µM), 1.04. The figure for `CC[N+]1(CC)CCC(=C(c2ccccc2)c2ccccc2)C1C` (centres undefined) [Prifinium Bromide] (20 µM) is 1; for `O=P(O)(O)C(Cl)(Cl)P(=O)(O)O` [Clodronate disodium] (20 µM) it is 1.02; for `CCOC(=O)[C@@](C)(N)Cc1ccc(O)c(O)c1` [Methyldopate hydrochloride] (20 µM) it is 0.975. Under `O=C(NCCO[N+](=O)[O-])c1cccnc1` [Nicorandil] (20 µM) stands 1.03; under `CN1CCN(c2c(F)cc3c(=O)c(C(=O)O)cn(CCF)c3c2F)CC1` [Fleroxacin] (20 µM), 0.902; under `Cn1c(=O)c2c(ncn2CC(=O)O)n(C)c1=O` [Acefylline] (20 µM), 0.995.

For `CC(=O)[C@H]1CC[C@H]2[C@@H]3C[C@H](C)C4=CC(=O)CC[C@]4(C)[C@H]3[C@@H](O)C[C@]12C` [Medrysone] (20 µM), the “fold change of Putrescine concentration” value is 1.

As for `C=C1c2c(Cl)ccc(O)c2C(O)=C2C(=O)[C@]3(O)C(O)=C(C(N)=O)C(=O)[C@@H](N(C)C)[C@@H]3[C@@H](O)[C@H]12.O=C(O)c1cc(S(=O)(=O)O)ccc1O` [Meclocycline sulfosalicylate] (20 µM), the “fold change of Putrescine concentration” value is 0.444 (active).

In the case of `N[C@@H](CSCCCO)C(=O)O` [Fudosteine] (20 µM), the “fold change of Putrescine concentration” value was 1.02. The figure for `CC1=C(C(=O)O)N2C(=O)[C@@H](NC(=O)[C@H](N)C3=CCC=CC3)[C@H]2SC1` [Cephradine monohydrate] (20 µM) is 1; for `Nc1ncnc2c1ncn2[C@@H]1O[C@H](CO)[C@@H](O)[C@@H]1O` [Vidarabine] (20 µM) it is 1.02; for `CC(C)(CO)[C@@H](O)C(=O)NCCC(=O)NCCSSCCNC(=O)CCNC(=O)[C@H](O)C(C)(C)CO` [D-Pantethine] (20 µM) it is 1.03. With `CC(=O)SCC(Cc1ccccc1)C(=O)NCC(=O)OCc1ccccc1` (centres undefined) [Racecadotril] (20 µM), the “fold change of Putrescine concentration” value was 0.991. The figure for `O=C(CCCN1CCN(c2ccccn2)CC1)c1ccc(F)cc1` [Azaperone] (20 µM) is 0.987; for `C[C@H](NCc1ccc(OCc2cccc(F)c2)cc1)C(N)=O` [Safinamide] (20 µM) it is 1; for `CCCC(=O)N1CCCN(c2nc(N)c3cc(OC)c(OC)cc3n2)CC1` [Bunazosin hydrochloride] (20 µM) it is 0.996. In the case of `Cc1ccc2c(c1)c1c3n2CCNC3CCC1` (centres undefined) [Pirlindole mesylate] (20 µM), the “fold change of Putrescine concentration” value is 1. The figure for `CC(C)(C)NC(=O)[C@@H]1CN(Cc2cccnc2)CCN1C[C@@H](O)C[C@@H](Cc1ccccc1)C(=O)N[C@H]1c2ccccc2C[C@H]1O` [Indinavir sulfate] (20 µM) is 1.03.

For the molecule `COc1cc(Nc2c(C#N)cnc3cc(OCCCN4CCN(C)CC4)c(OC)cc23)c(Cl)cc1Cl` [Bosutinib] (20 µM), the “fold change of Putrescine concentration” value was 1. Under `O=C1[C@H](CC[C@H](O)c2ccc(F)cc2)[C@@H](c2ccc(O)cc2)N1c1ccc(F)cc1` [Ezetimibe] (20 µM) stands 1.
